# Measured values: article PMC7862700, “An all-to-all approach to the identification of sequence-specific readers for epigenetic DNA modifications on cytosine”
# Columns and labels:
# Experiment in all cases: DAPPL (digital affinity profiling via proximity ligation, sequencing); 10 mM Tris-HCl pH 7.5, 50 mM NaCl, 1 mM DTT, 4% glycerol, room temperature, 30 min; GST-TFs on glutathione beads, 16-mer random dsDNA library, 0.1% formaldehyde crosslink after washing; high values mean tight binding
# FLI1 = target: T1, FLI1 (Homo sapiens, UniProt Q01543 1-452); details: protein: recombinant; tags: N-terminal GST; dsDNA, one strand shown
# T1 sequence: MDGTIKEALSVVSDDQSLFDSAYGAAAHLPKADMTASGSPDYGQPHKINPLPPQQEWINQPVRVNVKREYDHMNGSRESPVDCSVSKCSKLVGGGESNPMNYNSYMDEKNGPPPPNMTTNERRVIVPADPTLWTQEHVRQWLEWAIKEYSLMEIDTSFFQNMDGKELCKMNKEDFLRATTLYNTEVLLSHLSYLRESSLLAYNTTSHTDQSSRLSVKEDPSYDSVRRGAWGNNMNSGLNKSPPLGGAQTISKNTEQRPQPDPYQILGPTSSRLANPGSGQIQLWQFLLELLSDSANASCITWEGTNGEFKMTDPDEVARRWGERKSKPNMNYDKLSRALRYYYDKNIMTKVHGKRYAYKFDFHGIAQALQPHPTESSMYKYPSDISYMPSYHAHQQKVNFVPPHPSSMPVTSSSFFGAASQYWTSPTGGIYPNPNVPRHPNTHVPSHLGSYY
# How it was run: (§1)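 Binding signal is defined as a hexamer's read frequency for one factor over its frequency for the tag-only sample. To obtain reads, GST-fused human transcription factors were expressed in yeast, captured on glutathione beads, barcoded with DNA and pooled with that sample. Pools met 200 nmole of a 16-mer random double-stranded DNA library in Tris/NaCl/DTT/glycerol buffer for 30 min at room temperature before washing, 0.1% formaldehyde crosslinking, proximity ligation (BsaI/T4 ligase, 1 h, 37 °C), PCR and Illumina NextSeq500 sequencing.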
# ELK1 = target: T2, ELK1 (Homo sapiens, UniProt P19419 1-428); details: protein: recombinant; tags: N-terminal GST; dsDNA, one strand shown
# T2 sequence: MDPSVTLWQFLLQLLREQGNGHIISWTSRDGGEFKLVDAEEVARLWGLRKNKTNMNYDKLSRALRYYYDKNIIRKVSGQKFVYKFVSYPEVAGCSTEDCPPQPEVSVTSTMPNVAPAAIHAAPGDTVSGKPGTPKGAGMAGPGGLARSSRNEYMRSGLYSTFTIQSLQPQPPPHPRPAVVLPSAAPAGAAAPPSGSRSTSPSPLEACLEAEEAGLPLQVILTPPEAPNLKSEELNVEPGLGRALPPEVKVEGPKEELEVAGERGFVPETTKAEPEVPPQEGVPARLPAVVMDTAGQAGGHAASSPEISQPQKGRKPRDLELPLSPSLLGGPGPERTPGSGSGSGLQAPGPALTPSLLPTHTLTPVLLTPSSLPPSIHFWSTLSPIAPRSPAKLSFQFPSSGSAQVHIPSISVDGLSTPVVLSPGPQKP
# How it was run: as §1
# GABPA = target: T3, GABPA (Homo sapiens, UniProt Q06546 1-454); details: protein: recombinant; tags: N-terminal GST; dsDNA, one strand shown
# T3 sequence: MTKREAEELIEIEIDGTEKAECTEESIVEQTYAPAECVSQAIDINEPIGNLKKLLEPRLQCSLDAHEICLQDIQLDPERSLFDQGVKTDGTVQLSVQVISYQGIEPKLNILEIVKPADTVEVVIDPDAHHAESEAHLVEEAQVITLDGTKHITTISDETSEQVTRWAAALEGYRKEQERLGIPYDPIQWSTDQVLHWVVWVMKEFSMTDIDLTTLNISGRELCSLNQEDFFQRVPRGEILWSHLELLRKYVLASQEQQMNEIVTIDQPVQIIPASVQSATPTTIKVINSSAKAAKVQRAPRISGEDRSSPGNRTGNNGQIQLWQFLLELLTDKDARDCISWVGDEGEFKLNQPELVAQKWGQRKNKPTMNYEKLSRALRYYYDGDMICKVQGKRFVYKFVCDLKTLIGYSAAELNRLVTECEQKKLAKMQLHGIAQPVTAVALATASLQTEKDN
# How it was run: as §1
# ERG = target: T4, ERG (Homo sapiens, UniProt P11308 1-479); details: protein: recombinant; tags: N-terminal GST; dsDNA, one strand shown
# T4 sequence: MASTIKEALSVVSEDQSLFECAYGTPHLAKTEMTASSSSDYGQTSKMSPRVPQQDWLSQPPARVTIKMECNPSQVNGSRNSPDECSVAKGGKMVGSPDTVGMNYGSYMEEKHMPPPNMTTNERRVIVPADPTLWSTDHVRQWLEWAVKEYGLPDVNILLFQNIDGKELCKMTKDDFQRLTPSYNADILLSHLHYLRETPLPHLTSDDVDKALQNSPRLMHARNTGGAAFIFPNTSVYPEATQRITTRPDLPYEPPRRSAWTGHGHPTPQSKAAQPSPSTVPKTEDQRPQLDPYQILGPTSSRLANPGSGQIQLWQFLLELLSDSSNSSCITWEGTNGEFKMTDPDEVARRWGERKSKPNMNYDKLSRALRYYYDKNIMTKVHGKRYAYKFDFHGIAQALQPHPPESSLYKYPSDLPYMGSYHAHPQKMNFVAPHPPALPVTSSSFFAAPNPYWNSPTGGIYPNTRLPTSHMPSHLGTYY
# How it was run: as §1
# ELF1 = ELF1 (Homo sapiens, UniProt P32519 1-619); details: protein: recombinant; tags: N-terminal GST; dsDNA, one strand shown
# Sequence of ELF1 (P32519 whole entry): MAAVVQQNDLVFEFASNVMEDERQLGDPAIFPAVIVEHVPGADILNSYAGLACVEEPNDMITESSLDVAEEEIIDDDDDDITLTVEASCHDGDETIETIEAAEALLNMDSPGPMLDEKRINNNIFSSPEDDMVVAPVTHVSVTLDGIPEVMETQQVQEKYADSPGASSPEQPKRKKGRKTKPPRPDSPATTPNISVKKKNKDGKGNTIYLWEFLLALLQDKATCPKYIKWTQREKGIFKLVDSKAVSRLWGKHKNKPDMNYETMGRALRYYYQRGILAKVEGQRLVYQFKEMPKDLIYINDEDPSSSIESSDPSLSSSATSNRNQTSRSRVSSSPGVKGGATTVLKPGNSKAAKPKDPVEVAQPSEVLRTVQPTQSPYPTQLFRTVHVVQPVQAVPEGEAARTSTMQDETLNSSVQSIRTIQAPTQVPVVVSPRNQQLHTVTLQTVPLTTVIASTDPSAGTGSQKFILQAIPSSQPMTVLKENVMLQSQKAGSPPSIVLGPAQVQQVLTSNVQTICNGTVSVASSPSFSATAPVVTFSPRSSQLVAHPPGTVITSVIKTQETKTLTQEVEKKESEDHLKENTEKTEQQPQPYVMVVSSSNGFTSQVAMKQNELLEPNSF
# How it was run: as §1
# EHF = target: T5, EHF (Homo sapiens, UniProt Q9NZC4 1-300); details: protein: recombinant; tags: N-terminal GST; dsDNA, one strand shown
# T5 sequence: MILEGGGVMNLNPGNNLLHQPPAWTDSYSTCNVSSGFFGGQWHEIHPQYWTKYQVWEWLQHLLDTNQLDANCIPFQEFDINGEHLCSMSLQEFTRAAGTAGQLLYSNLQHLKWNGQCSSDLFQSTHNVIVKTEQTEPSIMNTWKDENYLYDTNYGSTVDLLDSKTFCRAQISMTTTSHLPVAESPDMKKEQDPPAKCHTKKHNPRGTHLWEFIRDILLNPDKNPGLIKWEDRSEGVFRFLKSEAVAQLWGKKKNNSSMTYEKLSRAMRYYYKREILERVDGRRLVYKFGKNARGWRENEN
# How it was run: as §1
# SPI1 = SPI1 (Homo sapiens, UniProt P17947 1-270); details: protein: recombinant; tags: N-terminal GST; dsDNA, one strand shown
# How it was run: as §1
# SPIB = SPIB (Homo sapiens, UniProt Q01892 1-262); details: protein: recombinant; tags: N-terminal GST; dsDNA, one strand shown
# Sequence of SPIB (Q01892 whole entry): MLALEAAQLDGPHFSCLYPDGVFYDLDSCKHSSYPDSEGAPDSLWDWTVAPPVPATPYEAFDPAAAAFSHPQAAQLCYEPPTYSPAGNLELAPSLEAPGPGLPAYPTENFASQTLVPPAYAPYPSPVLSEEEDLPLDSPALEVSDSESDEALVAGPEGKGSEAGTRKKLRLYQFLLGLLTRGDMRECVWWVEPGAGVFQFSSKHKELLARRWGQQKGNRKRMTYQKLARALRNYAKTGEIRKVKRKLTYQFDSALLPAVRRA
# How it was run: as §1
# ELK3 = target: T6, ELK3 (Homo sapiens, UniProt P41970 1-407); details: protein: recombinant; tags: N-terminal GST; dsDNA, one strand shown
# T6 sequence: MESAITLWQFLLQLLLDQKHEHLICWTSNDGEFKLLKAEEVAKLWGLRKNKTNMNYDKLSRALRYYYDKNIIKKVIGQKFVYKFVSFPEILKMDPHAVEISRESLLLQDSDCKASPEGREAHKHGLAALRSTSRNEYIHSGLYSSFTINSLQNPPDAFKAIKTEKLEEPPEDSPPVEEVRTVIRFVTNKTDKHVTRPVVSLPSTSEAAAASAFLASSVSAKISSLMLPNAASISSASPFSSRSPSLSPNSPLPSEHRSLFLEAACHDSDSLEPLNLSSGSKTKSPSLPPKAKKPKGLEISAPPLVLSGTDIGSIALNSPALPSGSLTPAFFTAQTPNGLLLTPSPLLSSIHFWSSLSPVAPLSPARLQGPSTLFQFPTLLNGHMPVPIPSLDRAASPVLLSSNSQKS
# How it was run: as §1
# FEV = target: T7, FEV (Homo sapiens, UniProt Q99581 1-238); details: protein: recombinant; tags: N-terminal GST; dsDNA, one strand shown
# T7 sequence: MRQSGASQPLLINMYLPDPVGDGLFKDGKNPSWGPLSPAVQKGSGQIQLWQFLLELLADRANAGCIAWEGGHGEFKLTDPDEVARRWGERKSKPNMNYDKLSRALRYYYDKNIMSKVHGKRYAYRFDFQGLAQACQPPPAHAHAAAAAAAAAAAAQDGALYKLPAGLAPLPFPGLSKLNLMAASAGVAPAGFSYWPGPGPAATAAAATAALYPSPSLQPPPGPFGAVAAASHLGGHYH
# How it was run: as §1
# ETV5 = ETV5 (Homo sapiens, UniProt P41161 1-510); details: protein: recombinant; tags: N-terminal GST; dsDNA, one strand shown
# Sequence of ETV5 (P41161 whole entry): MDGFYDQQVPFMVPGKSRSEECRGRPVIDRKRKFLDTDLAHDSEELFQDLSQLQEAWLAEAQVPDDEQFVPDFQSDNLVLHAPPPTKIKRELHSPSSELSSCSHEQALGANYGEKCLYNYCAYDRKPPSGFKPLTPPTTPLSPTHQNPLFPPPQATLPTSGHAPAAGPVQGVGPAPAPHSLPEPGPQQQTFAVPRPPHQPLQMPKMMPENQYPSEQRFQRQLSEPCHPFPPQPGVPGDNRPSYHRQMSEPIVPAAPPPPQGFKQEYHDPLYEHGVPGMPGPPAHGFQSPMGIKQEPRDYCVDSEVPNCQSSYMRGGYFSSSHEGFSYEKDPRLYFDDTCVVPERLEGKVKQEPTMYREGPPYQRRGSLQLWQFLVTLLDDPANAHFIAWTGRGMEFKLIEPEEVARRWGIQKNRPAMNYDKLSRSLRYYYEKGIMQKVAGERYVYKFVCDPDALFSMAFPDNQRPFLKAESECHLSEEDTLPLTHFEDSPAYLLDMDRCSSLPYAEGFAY
# How it was run: as §1
# HSF1 = HSF1 (Homo sapiens, UniProt Q00613 1-529); details: protein: recombinant; tags: N-terminal GST; chain copies: 3; dsDNA, one strand shown
# Sequence of HSF1 (Q00613 whole entry): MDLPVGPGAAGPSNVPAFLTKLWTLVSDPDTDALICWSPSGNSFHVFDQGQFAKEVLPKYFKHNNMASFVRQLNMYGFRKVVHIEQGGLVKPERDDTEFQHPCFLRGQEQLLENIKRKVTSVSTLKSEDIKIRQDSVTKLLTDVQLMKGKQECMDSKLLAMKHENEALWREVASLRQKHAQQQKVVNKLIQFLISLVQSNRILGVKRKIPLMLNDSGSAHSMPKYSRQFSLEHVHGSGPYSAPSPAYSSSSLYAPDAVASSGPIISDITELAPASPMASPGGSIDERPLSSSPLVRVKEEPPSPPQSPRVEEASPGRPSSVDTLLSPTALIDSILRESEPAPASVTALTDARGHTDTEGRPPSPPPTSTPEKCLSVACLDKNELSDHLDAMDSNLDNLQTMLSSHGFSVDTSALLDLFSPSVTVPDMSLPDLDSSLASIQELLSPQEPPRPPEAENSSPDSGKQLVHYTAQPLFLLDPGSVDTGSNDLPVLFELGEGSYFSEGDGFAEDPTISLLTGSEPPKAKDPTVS
# How it was run: as §1
# SPIC = target: T8, SPIC (Homo sapiens, UniProt Q8N5J4 1-248); details: protein: recombinant; tags: N-terminal GST; dsDNA, one strand shown
# T8 sequence: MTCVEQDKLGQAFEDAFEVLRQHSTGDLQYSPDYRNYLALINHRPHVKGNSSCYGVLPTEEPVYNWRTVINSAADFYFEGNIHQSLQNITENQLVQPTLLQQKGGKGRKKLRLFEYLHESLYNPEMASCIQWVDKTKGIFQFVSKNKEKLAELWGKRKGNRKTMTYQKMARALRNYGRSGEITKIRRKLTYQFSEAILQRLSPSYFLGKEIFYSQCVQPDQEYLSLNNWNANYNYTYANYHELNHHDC
# How it was run: as §1
# ELF4 = ELF4 (Homo sapiens, UniProt Q99607 1-663); details: protein: recombinant; tags: N-terminal GST; dsDNA, one strand shown
# Sequence of ELF4 (Q99607 whole entry): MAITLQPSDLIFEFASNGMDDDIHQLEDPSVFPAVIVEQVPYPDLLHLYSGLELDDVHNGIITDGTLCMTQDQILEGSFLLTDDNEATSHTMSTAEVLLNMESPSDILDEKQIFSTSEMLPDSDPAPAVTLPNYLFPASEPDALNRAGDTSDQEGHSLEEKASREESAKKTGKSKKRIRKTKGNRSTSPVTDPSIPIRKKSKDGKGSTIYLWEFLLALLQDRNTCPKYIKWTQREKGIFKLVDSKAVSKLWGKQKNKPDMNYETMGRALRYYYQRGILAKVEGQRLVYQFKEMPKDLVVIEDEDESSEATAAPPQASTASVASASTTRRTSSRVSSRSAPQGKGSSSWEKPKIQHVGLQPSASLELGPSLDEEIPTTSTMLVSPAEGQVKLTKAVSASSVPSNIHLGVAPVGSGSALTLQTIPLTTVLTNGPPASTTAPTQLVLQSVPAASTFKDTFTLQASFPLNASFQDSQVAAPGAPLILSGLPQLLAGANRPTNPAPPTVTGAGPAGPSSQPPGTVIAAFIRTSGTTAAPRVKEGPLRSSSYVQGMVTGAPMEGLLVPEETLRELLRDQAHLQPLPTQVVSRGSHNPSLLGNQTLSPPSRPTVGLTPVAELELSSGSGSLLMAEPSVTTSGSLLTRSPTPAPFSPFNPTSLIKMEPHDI
# How it was run: as §1
# ELK4 = target: T9, ELK4 (Homo sapiens, UniProt P28324-2 1-405); details: protein: recombinant; tags: N-terminal GST; dsDNA, one strand shown
# T9 sequence: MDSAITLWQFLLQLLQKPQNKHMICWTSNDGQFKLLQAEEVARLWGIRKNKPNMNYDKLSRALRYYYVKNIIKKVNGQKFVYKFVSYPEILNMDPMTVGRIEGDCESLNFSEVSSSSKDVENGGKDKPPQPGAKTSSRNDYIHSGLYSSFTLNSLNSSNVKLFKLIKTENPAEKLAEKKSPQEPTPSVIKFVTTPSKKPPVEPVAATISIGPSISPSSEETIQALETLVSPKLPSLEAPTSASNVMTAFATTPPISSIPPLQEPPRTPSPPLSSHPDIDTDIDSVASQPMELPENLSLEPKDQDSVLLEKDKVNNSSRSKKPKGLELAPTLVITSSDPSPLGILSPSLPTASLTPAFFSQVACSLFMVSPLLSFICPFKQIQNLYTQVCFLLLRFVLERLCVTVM
# How it was run: as §1
# ETV2 = target: T10, ETV2 (Homo sapiens, UniProt O00321 1-342); details: protein: recombinant; tags: N-terminal GST; dsDNA, one strand shown
# T10 sequence: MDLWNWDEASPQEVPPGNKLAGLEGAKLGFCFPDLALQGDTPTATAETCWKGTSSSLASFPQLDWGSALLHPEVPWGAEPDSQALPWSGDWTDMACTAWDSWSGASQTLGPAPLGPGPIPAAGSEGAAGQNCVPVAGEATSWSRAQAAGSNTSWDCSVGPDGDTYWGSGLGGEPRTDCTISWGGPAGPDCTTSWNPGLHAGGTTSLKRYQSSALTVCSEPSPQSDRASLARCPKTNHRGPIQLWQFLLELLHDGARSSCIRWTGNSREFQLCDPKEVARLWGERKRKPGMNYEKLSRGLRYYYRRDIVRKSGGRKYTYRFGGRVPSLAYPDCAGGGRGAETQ
# How it was run: as §1
# ELF3 = target: T11, ELF3 (Homo sapiens, UniProt P78545 1-371); details: protein: recombinant; tags: N-terminal GST; dsDNA, one strand shown
# T11 sequence: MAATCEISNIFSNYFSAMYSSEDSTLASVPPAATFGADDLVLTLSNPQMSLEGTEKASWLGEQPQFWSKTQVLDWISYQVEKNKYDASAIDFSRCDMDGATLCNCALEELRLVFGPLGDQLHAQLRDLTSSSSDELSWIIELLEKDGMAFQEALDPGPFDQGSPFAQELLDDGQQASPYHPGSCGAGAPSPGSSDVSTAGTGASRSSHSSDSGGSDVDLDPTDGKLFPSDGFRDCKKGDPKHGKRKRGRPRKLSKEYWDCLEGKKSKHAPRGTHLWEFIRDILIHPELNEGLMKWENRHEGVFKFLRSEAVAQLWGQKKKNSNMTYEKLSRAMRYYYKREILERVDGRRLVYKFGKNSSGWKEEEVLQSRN
# How it was run: as §1
# CRX = CRX (Homo sapiens, UniProt O43186 1-299); details: protein: recombinant; tags: N-terminal GST; dsDNA, one strand shown
# Sequence of CRX (O43186 whole entry): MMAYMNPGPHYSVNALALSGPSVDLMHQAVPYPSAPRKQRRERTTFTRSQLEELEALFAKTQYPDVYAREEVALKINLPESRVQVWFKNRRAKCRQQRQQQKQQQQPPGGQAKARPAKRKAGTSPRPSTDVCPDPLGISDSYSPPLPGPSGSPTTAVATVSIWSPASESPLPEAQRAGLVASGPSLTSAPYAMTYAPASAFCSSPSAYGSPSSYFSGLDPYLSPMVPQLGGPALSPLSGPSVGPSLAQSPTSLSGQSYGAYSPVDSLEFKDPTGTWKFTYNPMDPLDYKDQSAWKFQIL
# How it was run: as §1
# ETV1 = ETV1 (Homo sapiens, UniProt P50549 1-477); details: protein: recombinant; tags: N-terminal GST; dsDNA, one strand shown
# Sequence of ETV1 (P50549 whole entry): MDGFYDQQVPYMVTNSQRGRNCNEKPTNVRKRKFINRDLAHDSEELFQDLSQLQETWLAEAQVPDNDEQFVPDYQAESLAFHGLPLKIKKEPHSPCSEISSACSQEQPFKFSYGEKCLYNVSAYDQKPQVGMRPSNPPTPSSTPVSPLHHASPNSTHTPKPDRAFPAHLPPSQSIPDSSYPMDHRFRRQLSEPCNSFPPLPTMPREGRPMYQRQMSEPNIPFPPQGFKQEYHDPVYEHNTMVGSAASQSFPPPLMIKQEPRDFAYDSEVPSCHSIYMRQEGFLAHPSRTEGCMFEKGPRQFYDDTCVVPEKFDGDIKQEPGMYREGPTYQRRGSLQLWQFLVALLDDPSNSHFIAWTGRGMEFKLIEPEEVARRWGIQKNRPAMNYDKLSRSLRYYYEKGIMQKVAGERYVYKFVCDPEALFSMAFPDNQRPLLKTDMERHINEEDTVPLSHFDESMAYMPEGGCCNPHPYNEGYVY
# How it was run: as §1
sequence,measurement,setting,value
AAAACG,binding signal,FLI1,"1.13 fold enrichment (6-mer frequency, TF over GST control)"
same,binding signal,ELK1,"1.19 fold enrichment (6-mer frequency, TF over GST control)"
same,binding signal,GABPA,"1.14 fold enrichment (6-mer frequency, TF over GST control)"
same,binding signal,ERG,"1.21 fold enrichment (6-mer frequency, TF over GST control)"
same,binding signal,ELF1,"1.16 fold enrichment (6-mer frequency, TF over GST control)"
same,binding signal,EHF,"1.17 fold enrichment (6-mer frequency, TF over GST control)"
same,binding signal,SPI1,"1.43 fold enrichment (6-mer frequency, TF over GST control)"
same,binding signal,SPIB,"1.11 fold enrichment (6-mer frequency, TF over GST control)"
same,binding signal,ELK3,"1.14 fold enrichment (6-mer frequency, TF over GST control)"
same,binding signal,FEV,"1.18 fold enrichment (6-mer frequency, TF over GST control)"
same,binding signal,ETV5,"1.29 fold enrichment (6-mer frequency, TF over GST control)"
same,binding signal,HSF1,"1.06 fold enrichment (6-mer frequency, TF over GST control)"
same,binding signal,SPIC,"1.3 fold enrichment (6-mer frequency, TF over GST control)"
same,binding signal,ELF4,"1.22 fold enrichment (6-mer frequency, TF over GST control)"
same,binding signal,ELK4,"1.19 fold enrichment (6-mer frequency, TF over GST control)"
same,binding signal,ETV2,"1.24 fold enrichment (6-mer frequency, TF over GST control)"
same,binding signal,ELF3,"1.16 fold enrichment (6-mer frequency, TF over GST control)"
same,binding signal,CRX,"1.05 fold enrichment (6-mer frequency, TF over GST control)"
same,binding signal,ETV1,"1.21 fold enrichment (6-mer frequency, TF over GST control)"
